This note sets out measurements from PubChem BioAssay (NCI).

Where “and” joins values, the source holds several entries; their conditions need not be identical. Identical values can stand only once. The panel holds about 83,000 compounds, 20% with a hit somewhere; the sample as a whole holds those more often.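 Testing used 96-well plates and a 48-hour single-concentration exposure. Example: -40 means 40% of the starting cells died.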 Calls of active or inactive are those of the source. How the source made its calls: active means growth percent below 10; inactive means the rest.

The experiment has as its system MDA-MB-468 breast. The experiment can be described thus: NCI-60 one-dose screen, 48 h (100 = growth as untreated, 0 = no growth, -100 = all killed). As to conditions: 10 µM unless noted.
With `CC1CCC(n2cnc3c(Cl)ncnc32)O1` (stereo not given), the growth was 96.3% (inactive).
For the compound `O=C(/C=C/CN1CCCCC1)Nc1cc2c(Nc3ccc(F)c(Cl)c3F)ncnc2cc1OCCOC(F)F`, the growth was -48.7% (active).
The figure for `COc1nc2c(c(=O)n1C)CN(Cc1ccccc1)C=N2` is 97.6% (inactive); for `CC1(C)OC(=O)C(=Cc2ccccc2Br)C(=O)O1` it is 98.2% (inactive).
For the compound `N#Cc1c(-c2ccc(Cl)cc2)nc(NN=Cc2ccco2)nc1N1CCOCC1`, the growth was 30.9% (inactive).
The figure for `CCCC(=O)Oc1ccc(/C(=C(\C)c2ccccc2)c2ccc(OCCN(CC)CC)cc2)cc1` is 62.4% (inactive).
To `CC(c1ccccc1)N(C)C` (stereo not given) belongs 86% (inactive).
The figure for `CC(C)=CC(=O)OCC(=O)O[C@@H]1C[C@]2(C(C)C)O[C@@]1(C)[C@@H]1CC[C@@H](C)[C@H]1[C@@H]2OC(=O)/C=C/c1ccccc1` is 64.3% (inactive).
Take `CCOC(=O)Nc1ccc(-c2ccc3c(c2)NC(=O)/C3=C\c2ccc[nH]2)cc1`: the growth is -8.48% (active).
The figure for `NC(=O)c1cc(I)ccc1NC(=O)COc1ccccc1` is 30.3% (inactive); for `NC(N)=NS(=O)(=O)c1ccc(Nc2ccc3nnc(-c4ccncc4)n3n2)cc1` it is 96.6% (inactive); for `CCCCn1c(Cc2ccc(OC)cc2)nc2cc(OC)c(OC)cc2c1=O` it is 46.7% (inactive).
The figure for `N#Cc1c(-c2cccs2)cc(-c2cnccn2)nc1SCC(=O)NNC(=S)Nc1ccc(F)cc1` is 122% (inactive); for `Cc1ccc(C2C3CC4CCCCC4N3[C@@]3(C(=O)Nc4cc(Cl)ccc43)C2C(=O)c2nc3ccccc3[nH]2)cc1` (stereo not given in full) it is -10.9% (active).
On to `CCn1cnc(C[C@H](NC(=O)[C@@H](NC(=O)Nc2cc(C(F)(F)F)cc(C(F)(F)F)c2)C(C)C)C(=O)OC)c1`, for which the growth was -81.1% [100 µM] (active).
Regarding `O=C1/C(=C\c2cn(-c3nc(N4CCOCC4)nc(N4CCOCC4)n3)c3ccccc23)c2ccccc2N1c1c(Cl)cccc1Cl`, the growth was 17% (inactive).
On to `O=C1/C(=C/c2ccc(C(F)(F)F)cc2)COc2ccc(O)cc21`, for which the growth was 100% (inactive).
In the case of `N/C(=N/N=C/c1ccccc1)N/N=C\c1ccccc1`, the growth was -15.7% (active).
Consider `C#CCOc1cccc(Nc2ncnc3ccc(NC(=O)C=C)cc23)c1`, for which the growth is -25.7% (active).
Consider `CC(=O)Nc1cc(S(=O)(=O)O)cc2cc(S(=O)(=O)O)c(N=Nc3ccccc3)c(O)c12`, for which the growth is 93.5% (inactive) and 101% (inactive).
Turning to `COc1ccc(C(=O)N2c3ccccc3Sc3ccccc32)c(OC)c1`, the growth was 0.159% (active).
To `Cc1nn(-c2ccccc2)c2ncnc(N/N=C/c3ccccc3O)c12` belongs -31.7% (active); to `Oc1c(Cl)cc(Oc2cc(Cl)c(O)c(CN3CCOCC3)c2)cc1CN1CCOCC1`, 84% (inactive); to `c1csc(-c2cn3nc(-c4c[nH]c5ccccc45)sc3n2)c1`, 19.4% (inactive).
To `O=C(Nc1cccc2ccccc12)c1cc2c(cc1Br)OCO2` belongs 95.4% (inactive).
